PubChem BioAssay (NCATS)
Results filed as inconclusive are left out. The source made the active and inactive calls. Unless noted, the call rests on the fitted dose curve; in most records, active means well fitted curve in the direction sought with a large enough effect; inconclusive means small, poorly fitted or top-dose-only effect, or another doubt; inactive means no such curve, though single readings can be large; an effect the other way counts as inactive or inconclusive.

Tests used:
[1] = Quantitative High-Throughput drug screen in 47 multiple myeloma cell lines against the NCATS MIPE library collection: VP6_DJ cell viability assay (AID 1919867); further: potency means the concentration at half of the fitted maximal effect; nearly all actives have a fitted effect of over 40% in size
In short: (§1)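 MIPE 4.0 approved/investigational drugs; 500 cells/well; 48 h 37 °C humidified 5% CO2; CTG luminescence readout; DMSO = 100%, media = 0% viability.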

[2] = Quantitative High-Throughput drug screen in 47 multiple myeloma cell lines against the NCATS MIPE library collection: UTMC2_PLB cell viability assay (AID 1919868); further: nearly all actives have a fitted effect of over 55% in size; further: potency means the concentration at half of the fitted maximal effect
In short: as §1

[3] = Quantitative High-Throughput drug screen in 47 multiple myeloma cell lines against the NCATS MIPE library collection: PCM6_Riken cell viability assay (AID 1919870); further: potency means the concentration at half of the fitted maximal effect; nearly all actives have a fitted effect of over 30% in size
In short: as §1

[4] = Quantitative High-Throughput drug screen in 47 multiple myeloma cell lines against the NCATS MIPE library collection: RPMI8226_ATCC cell viability assay (AID 1919871); further: nearly all actives have a fitted effect of over 30% in size; further: potency means the concentration at half of the fitted maximal effect
In short: as §1

[5] = Quantitative High-Throughput drug screen in 47 multiple myeloma cell lines against the NCATS MIPE library collection: OPM2_DSMZ cell viability assay (AID 1919872); further: nearly all actives have a fitted effect of over 30% in size; further: potency means the concentration at half of the fitted maximal effect
In short: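 Approved and investigational drugs from MIPE 4.0 were added by pin tool to 500 cells per well. After 48 hours at 37C, ATP-based CellTiter-Glo luminescence indicated remaining viability.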

[6] = Quantitative High-Throughput drug screen in 47 multiple myeloma cell lines against the NCATS MIPE library collection: KMS28BM_JCRB cell viability assay (AID 1919874); further: nearly all actives have a fitted effect of over 35% in size; further: potency means the concentration at half of the fitted maximal effect
In short: as §1

[7] = qHTS drug screen for cell cycle checkpoint inhibitors in PARPi-resistant BRCA-mutant ovarian cancer cell lines. (AID 1963452; calls by dose curve); settings: PEO1/OlaR viability, CellTiter-Glo luminescence, 96 h, stronger effect = lower value
In short: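 PEO1, PEO4 and PEO1/OlaR ovarian cancer cells, 600 per well, exposed 96 h at 37C to a dilution series. Viability read by CellTiter-Glo luminescence, normalized to DMSO and empty wells; activity summarized as Z-AUC.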

[8] = Quantitative High-Throughput drug screen in 47 multiple myeloma cell lines against the NCATS MIPE library collection: KMS11_JCRBsus cell viability assay (AID 1919873); further: potency means the concentration at half of the fitted maximal effect; nearly all actives have a fitted effect of over 50% in size
In short: as §1

[9] = Quantitative High-Throughput drug screen in 47 multiple myeloma cell lines against the NCATS MIPE library collection: PE2_PLB cell viability assay (AID 1919869); further: potency means the concentration at half of the fitted maximal effect; nearly all actives have a fitted effect of over 35% in size
In short: as §1

[10] = KB-3-1 P-gp reporter qHTS against the NCATS DSHEA and TCM libraries (AID 1919975); further: 0% is about no effect
In short: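 Cell viability by CellTiter-Glo luminescence following ~72 h compound exposure (concentration-response). Uses parental, non-P-gp-overexpressing KB-3-1 line, 500 cells/well in DMEM/10% FBS, attached ~4 h before dosing.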

[11] = qHTS Counterscreen for compound interference against the NCATS DSHEA and TCM libraries (AID 1919978); settings: firefly luciferase detection reagent interference, luminescence;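 further: compounds preincubated with 1 µM D-luciferin or buffer before detection reagent; % of control where 0% means no effect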
In short: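 With 1 uM D-luciferin or phosphate buffer only, compounds at final 19.5 nM–39.8 uM were incubated for 15 min at room temperature. Luciferase detection reagent was then added, and luminescence was measured after a further 30 min at room temperature.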

[12] = Dual reporter qHTS for agonist of Pregnane X Receptor (hPXR) against the NCATS DSHEA and TCM libraries: Fluorescence readout (AID 1920058); further: 0% is about no effect
In short: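 hPXR-Luc HepG2 cells, 2000/well in charcoal-stripped serum, attached 5 h, dosed for ~24 h at 37 °C. Fluorescence read is CellTiter-Fluor viability (Ex/Em 405/540 nm); rifampicin positive, tetraoctyl ammonium bromide (92 µM) cytotoxicity controls.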

[13] = molecular target: Nuclear receptor subfamily 1 group I member 2 (Homo sapiens) (UniProt O75469); test: Dual reporter qHTS for agonist of Pregnane X Receptor (hPXR) against the NCATS DSHEA and TCM libraries: Luminescence readout (AID 1920059); further: 0% is about no effect
In short: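 hPXR-LucHepG2 cells in phenol red-free DMEM with 5% charcoal-stripped FBS, 2000 cells/well, attached 5 h, then exposed 24 h at 37C to compounds; rifampicin as positive agonist control (2.8 nM–92 uM). Luciferase luminescence read.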

[14] = molecular target: Nuclear receptor subfamily 1 group I member 2 (Homo sapiens) (UniProt O75469); test: Dual reporter qHTS for antagonist of Pregnane X Receptor (hPXR) against the NCATS DSHEA and TCM libraries: Luminescence Readout (AID 1920060);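 further: HepG2 cells carrying hPXR luciferase reporter stimulated with rifampicin at 2 µM; 0% is about no effect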
In short: (§2)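 In antagonist mode, 2 uM rifampicin was added to hPXR-Luc HepG2 cells alongside test substances, incubated 24 h at 37 C; luminescence gave reporter activity, and CellTiter-Fluor fluorescence (405/540 nm) gave viability.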

[15] = Dual reporter qHTS for antagonist of Pregnane X Receptor (hPXR) against the NCATS DSHEA and TCM libraries: Fluorescence Readout (AID 1920061); further: 0% is about no effect
In short: as §2

[16] = measured here: PEO1 parental Z-AUC

Chain of Nuclear receptor subfamily 1 group I member 2 (Homo sapiens) (O75469 whole entry, looked up): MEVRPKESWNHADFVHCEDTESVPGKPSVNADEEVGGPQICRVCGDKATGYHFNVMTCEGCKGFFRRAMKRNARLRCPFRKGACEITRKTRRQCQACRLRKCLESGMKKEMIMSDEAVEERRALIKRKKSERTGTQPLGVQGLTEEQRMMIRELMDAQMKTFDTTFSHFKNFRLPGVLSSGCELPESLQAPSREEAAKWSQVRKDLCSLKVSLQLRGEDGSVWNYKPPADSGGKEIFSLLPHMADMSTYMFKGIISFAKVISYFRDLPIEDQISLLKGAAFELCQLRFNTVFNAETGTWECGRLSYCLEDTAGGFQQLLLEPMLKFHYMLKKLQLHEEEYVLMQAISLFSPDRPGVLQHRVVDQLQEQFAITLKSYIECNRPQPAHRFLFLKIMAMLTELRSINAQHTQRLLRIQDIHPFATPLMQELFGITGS

SMILES	Potency [1]	Potency [2]	Potency [3]	Potency [4]	Potency [5]	Potency [6]	Z-AUC [7]	Z-AUC [7, 16]	Z-AUC ([7]; measured here: PEO4 Z-AUC)	Potency [8]	Potency [9]	outcome [10]	max response [11]	outcome [12]	outcome [13]	outcome [14]	outcome [15]
CN(C)CCOC(c1ccccc1)c1ccccc1	6.62 µM (active)	10.5 µM (active)	8.33 µM (active)	inactive	inactive	5.9 µM (active)	-0.454 (inactive)	0.718	-0.44								
O=c1[nH]cc(F)c(=O)[nH]1	5.9 µM (active)	inactive	10.5 µM (active)	0.235 µM (active)	inactive	inactive	0.953 (inactive)	0.582	0.136	13.2 µM (active)							
NC(=O)NO	1.05 µM (active)	1.66 µM (active)	2.35 µM (active)	3.72 µM (active)	6.62 µM (active)	0.935 µM (active)	1.41 (inactive)	1.02	0.874	0.526 µM (active)	3.32 µM (active)						
O=c1c(O)c(-c2ccc(O)c(O)c2)oc2cc(O)cc(O)c12	16.6 µM (active)		18.7 µM (active)	inactive		inactive	0.194 (inactive)	0.475	0.343		18.7 µM (active)	inactive	-0.891% (inactive)	inactive	inactive	inactive	inactive
CC[C@@]1(O)C(=O)OCc2c1cc1n(c2=O)Cc2cc3c(CN(C)C)c(O)ccc3nc2-1	1.48 µM (active)	0.0526 µM (active)	1.66 µM (active)	14.8 µM (active)	16.6 µM (active)	0.662 µM (active)	-0.723 (inactive)	-1.25	-0.128	3.72 µM (active)	0.662 µM (active)						
CN(C)C(=O)C(CCN1CCC(O)(c2ccc(Cl)cc2)CC1)(c1ccccc1)c1ccccc1	20.9 µM (active)	18.7 µM (active)	20.9 µM (active)	20.9 µM (active)	18.7 µM (active)	18.7 µM (active)	-1.16 (inactive)	-0.647	-0.794	10.5 µM (active)	26.4 µM (active)						
CC(CCc1ccc(O)cc1)NCCc1ccc(O)c(O)c1 (configuration not stated)	16.6 µM (active)		20.9 µM (active)	18.7 µM (active)	18.7 µM (active)	26.4 µM (active)				26.4 µM (active)	20.9 µM (active)						
O=C(Nc1ccc([N+](=O)[O-])cc1Cl)c1cc(Cl)ccc1O	0.743 µM (active)	1.05 µM (active)	1.32 µM (active)	1.05 µM (active)	1.32 µM (active)		-0.74 (inactive)	-1.01	-1.03	0.526 µM (active)							
